Screening data as filed in PubChem BioAssay.
Sampled rows, rich in hits. Any-hit rate of the full collection: about 3.1%.
ERAP1 inh – ERAP1 (human) enzyme inhibition | Q9NZ08 | recombinant ERAP1, Leu-AMC fluorescence, 60 min | inhibition, % at 10.7 µM | 340,000 tested, 0.15% active;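 active means mean replicate inhibition of at least 30%, or all replicates individually reaching that 30% level; inactive means mean below 30% and not every replicate reaching it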
CASP6 VEID inh – inhibitors of human caspase-6 | 350,000 tested, 0.53% active | AID 686996 | inhibition, % at 12.5 µM | purified caspase-6, Z-VEID-R110 cleavage fluorescence | P55212;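 active means mean inhibition across replicates at least about 35%, with every replicate also reaching that limit, limit read from the data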
Target sequence (P55212 24-179 limits assumed): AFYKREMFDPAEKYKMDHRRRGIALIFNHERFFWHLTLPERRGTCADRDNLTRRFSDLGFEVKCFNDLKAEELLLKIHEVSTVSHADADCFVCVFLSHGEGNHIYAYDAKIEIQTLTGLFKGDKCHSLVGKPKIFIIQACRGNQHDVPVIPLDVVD
Target sequence (P55212 194-293 limits assumed): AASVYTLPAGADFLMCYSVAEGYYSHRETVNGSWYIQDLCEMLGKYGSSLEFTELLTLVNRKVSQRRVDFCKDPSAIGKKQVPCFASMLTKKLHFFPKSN
SIRT5 block – blocks human SIRT5 desuccinylation of peptide | 330,000 tested, 1.1% active | AID 652115 | Purified SirT5, succinyl-peptide AMC, trypsin-coupled fluorescence | Q9NXA8 | inhibition, % at 15 µM; in the data active means inhibition above about 15%
FGF22 binding – binders of recombinant human FGF22 by thermal shift | Q9HCT0 | SYPRO orange fluorescence; percent of sucrose octasulfate shift, DMSO zero | activity (Tm shift, normalised), % at 9.99 µM | 340,000 tested, 1.5% active | AID 651658;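 active means mean Tm shift, scaled 0 neutral to 100 positive control, at about 1.3% or above, every replicate too, limit read from the data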
Target sequence (Q9HCT0 whole entry, looked up): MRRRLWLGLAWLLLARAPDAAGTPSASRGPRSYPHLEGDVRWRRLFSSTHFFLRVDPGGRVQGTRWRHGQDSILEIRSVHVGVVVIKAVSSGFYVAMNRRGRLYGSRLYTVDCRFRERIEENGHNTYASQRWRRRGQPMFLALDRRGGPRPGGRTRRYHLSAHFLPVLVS
Large screens that a line does not name were inactive; ! = a repeat was not active.

Cc1ccc(-c2nc3ccccc3c(=O)o2)cc1	SIRT5 block 16
Cc1ccc(S(=O)(=O)N2CCOC2CNC(=O)C(=O)NCCc2c[nH]c3ccccc23)cc1 (stereo not given)	FGF22 binding 44
Cc1ccc(O)c(NC(=O)c2noc3c2CCc2ccccc2-3)c1	FGF22 binding 43
Cc1ccc(NC(=O)CSc2nc3nc(C)cc(C)c3c(=O)[nH]2)cc1	none (no result: FGF22 binding)
Cc1noc(C)c1NC(=O)Nc1ccc2c(c1)CC(=O)N([C@H](C)CO)C[C@H](C)[C@@H](CN(C)S(=O)(=O)c1cn(C)cn1)O2	none (no result: ERAP1 inh, CASP6 VEID inh, SIRT5 block)
COc1ccc(C(CNC(=O)c2ccco2)N2CCOCC2)cc1 (stereo not given)	none
O=C(c1ccccn1)N1CC(=O)N2[C@@H](CO)[C@H](c3ccc(C#Cc4ccccc4)cc3)[C@@H]2C1	none (no result: FGF22 binding)
O=[N+]([O-])c1cc([N+](=O)[O-])c2cccnc2c1Oc1ccccc1O	CASP6 VEID inh 45 (no result: SIRT5 block)
CN(C)CCNC(=O)c1ccc2c(=O)n(Cc3ccc(Cl)cc3)c(=S)[nH]c2c1	none
CCN(c1ccccc1)S(=O)(=O)c1ccc(OC)c(NC(=O)c2ccco2)c1	FGF22 binding 43 (no result: SIRT5 block)
O=C1NN(c2ccccc2)C(=O)/C1=C\c1ccc(-c2cc([N+](=O)[O-])ccc2O)o1	SIRT5 block 18 (no result: FGF22 binding)
CCCc1c(C(=O)N/N=C(\C)c2ccc(CC(C)C)cc2)nnn1-c1nonc1N	FGF22 binding 44 (no result: SIRT5 block)
C[C@H]1CN([C@@H](C)CO)C(=O)c2cc(NC(=O)Nc3cccc4ccccc34)ccc2O[C@H]1CN(C)S(=O)(=O)c1ccc(F)cc1	none
O=C(NN=C1CCCC1)c1n[nH]c2c1CCC2	CASP6 VEID inh 59
C[C@@H]1CN([C@@H](C)CO)C(=O)c2cc(NS(=O)(=O)c3ccccc3)ccc2O[C@@H]1CN(C)Cc1ccc(-c2ccccc2)cc1	SIRT5 block 17.6
Cn1cc(CN2CCN(CCO)CC2)c(-c2ccc(Oc3ccccc3)cc2)n1	FGF22 binding 43
COc1cccc2c1C(=O)c1c(O)c3c(c(O)c1C2=O)CC(O)(C(C)=O)CC3OC1CC(O)C(O)C(C)O1 (stereo not given)	ERAP1 inh 32 (no result: SIRT5 block)
CN(C(=O)c1ccc(OC2CCN(S(=O)(=O)N(C)C)CC2)cc1)C1CCCCC1	none
COc1ccc(NC(=O)Nc2ccc3c(c2)C(=O)N([C@H](C)CO)C[C@H](C)[C@@H](CN(C)S(=O)(=O)c2ccccc2)OCCCC[C@H](C)O3)cc1	SIRT5 block 16
CCN(C(=O)CSc1nnc(-c2c[nH]c3ccccc23)o1)C1CCS(=O)(=O)C1 (stereo not given)	FGF22 binding 43
Cc1nn(-c2ccncc2)c2c1C(=O)CC(C)(C)C2Br (stereo not given)	none (no result: ERAP1 inh)
COCCNC(=O)CCCn1c(=O)c2cc(OC)c(OC)cc2n(CC(=O)c2cccc(OC)c2)c1=O	SIRT5 block 19.1 (no result: ERAP1 inh)
O=C(Cc1cccnc1)N1CC[C@@H]2[C@@H](CO)Nc3ccc(C#Cc4ccccc4F)cc3[C@@H]21	none (no result: FGF22 binding)
COCCNC(=O)C[C@@H]1CC[C@H]2[C@@H](COC[C@H](O)CN2C(=O)c2cc(Cl)cc(Cl)c2)O1	none
C[C@@H]1CCCCO[C@H](CN(C)Cc2ccncc2)[C@H](C)CN([C@H](C)CO)C(=O)c2cc(NS(=O)(=O)c3ccccc3)ccc2O1	none
CCn1c(=O)cc(N2CCOCC2)[nH]c1=O	FGF22 binding 43
COc1cc2c(C#N)c(N3CCCC3)nc(N)c2c(N)n1	CASP6 VEID inh 96.4!
CCOC(=O)Cc1csc(NC(=O)c2cc(C)cc(C)c2)n1	SIRT5 block 16
CCNC(=O)C[C@H]1CC[C@H]2[C@@H](COc3ccc(NC(=O)Cc4cccs4)cc3C(=O)N2C)O1	none
C[C@H]1CN([C@@H](C)CO)S(=O)(=O)c2ccc(C3=CCCCC3)cc2O[C@H]1CN(C)C(=O)c1ccncc1	none
O=C(NCC[C@@H]1CC[C@H](NC(=O)Nc2cc(F)ccc2F)[C@H](CO)O1)Nc1ccc(Cl)cc1	none
CC(C)Cc1cc(C(=O)N2CCC(N3CCC(C(=O)NC4CC4)CC3)CC2)n[nH]1	SIRT5 block 17
O=C(NCC[C@H]1CC[C@H](NC(=O)C2CCCCC2)[C@@H](CO)O1)c1cc(Cl)cc(Cl)c1	none
CC(=O)Nc1ccc(C(=O)N2CCN(C(=O)c3ccco3)CC2)cc1	SIRT5 block 17
O=C(Nc1ccc(F)c(Cl)c1)c1cc(C2CCCN(S(=O)(=O)c3cccc4cccnc34)C2)on1 (stereo not given)	CASP6 VEID inh 36 (no result: SIRT5 block)
CCC(=O)N1C[C@@H]2[C@H](c3ccccc31)[C@@H](CO)N2Cc1ccccc1F	none
CC1(C)COC2(OC1)C(=O)N(CN1CCOCC1)c1ccccc12	FGF22 binding 43
Cc1ccccc1-c1ccnc2[nH]n(-c3ccccc3)c(=O)c12	SIRT5 block 24
CC(C)C#Cc1ccc2c(c1)O[C@@H](CN(C)Cc1ccccn1)[C@H](C)CN([C@H](C)CO)S2(=O)=O	SIRT5 block 19
Cc1cc(C(=O)N/N=C2/CC(C)CC(C)(C)C2)c(C)o1 (stereo not given)	SIRT5 block 41.3
C[C@H]1CN([C@@H](C)CO)C(=O)CCCn2cc(nn2)CO[C@@H]1CN(C)C(=O)CCC(F)(F)F	CASP6 VEID inh 44.5!
Cc1ccc2[nH]c(CN3CCC(CO)(CC4CCCCO4)CC3)c(C)c2c1 (stereo not given)	FGF22 binding 43
C[C@H]1CN([C@@H](C)CO)C(=O)Cc2cc(NC(=O)c3ccncc3)ccc2O[C@H]1CN(C)C(=O)Nc1cccc2ccccc12	none
CN(C)CCN1CCN(C2CN(Cc3cn(Cc4cccc(Cl)c4)nn3)S(=O)(=O)C2)CC1 (stereo not given)	SIRT5 block 19.1 (no result: ERAP1 inh)
C[C@@H]1CN([C@H](C)CO)C(=O)Cc2cc(NC(=O)Nc3cccc4ccccc34)ccc2O[C@H]1CN(C)S(=O)(=O)c1cn(C)cn1	none
CC(C)C1Nc2c(O)cc(Cl)c([N+](=O)[O-])c2C2C=CCC21 (stereo not given)	none
CC1=C(C#N)c2nc(N)c(C#N)c(C)c2/C1=C\c1ccc(-c2ccccc2C(=O)O)o1	CASP6 VEID inh 54, SIRT5 block 25
Cc1cccc(CN2CCc3c([nH]c4ccccc34)C2CC(C)C)n1 (stereo not given)	none
Fc1c(F)c(F)c(/C=N/NC(=S)Nc2cccnc2)c(F)c1F	none (no result: FGF22 binding)
Cc1cc(NC(=O)c2noc3c2CCc2ccccc2-3)no1	none
